Screens (PubChem)
Sm TGR inh = S. mansoni TGR enzyme inhibition | Q962Y6 | purified TGR, DTNB reduction, TNB absorbance 405 nm | Potency, µM (highest dose often 114 µM), for inactives: at the top dose activity change, negative = inhibition, actives largely listed as inhibitors | 3% of 360,000 active | AID 485364; also: % is scaled to controls: 0 for no effect and ±100 for the full control effect; nearly all actives have a fitted effect of over 60% in size
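First, TGR (20 nM dispensed) and NADPH were mixed with compound. Second, a 15 min room-temperature incubation followed. Third, further NADPH and then DTNB were added to start the reaction. Finally, TNB absorbance was monitored kinetically.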
Pf growth 96h = P. falciparum growth inhibition at 96 hours; P. falciparum luciferase reporter growth, 96 h; Potency, µM (titrated, usually from 28.7 µM), without a hit: top-dose activity change, negative = inhibition, usual class: inhibitors; 6.9% of 320,000 active; AID 504834; also: % is scaled to controls: 0 for no effect and ±100 for the full control effect
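Parasite growth measured via integrated firefly luciferase reporter in P. falciparum. Infected erythrocytes at 2% hematocrit, 0.05% parasitemia final were treated 96 hours at 37 C under 5% CO2, and luminescence was read.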
Pf growth 48h = inhibits P. falciparum growth in the first generation, 48 h; P. falciparum luciferase growth in erythrocytes, 48 h; Potency, µM (titrated, usually from 28.7 µM), inactives show at the top dose activity change, negative = inhibition, usual class: inhibitors; 5.9% of 310,000 active; also: % is scaled to controls: 0 for no effect and ±100 for the full control effect
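Luciferase-expressing parasites in RBCs, 2% Hct / 0.1% parasitemia final; RPMI 1640 + 0.5% Albumax; 37 C, 5% CO2, one generation; luminescence read-out, lower signal = inhibition.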
SARS PLpro yeast = inhibitors of SARS-CoV papain-like protease in yeast. S. cerevisiae expressing SARS-CoV PLpro, growth rescue. Potency, µM (highest dose often 32.9 µM), for inactives: at the top dose activity, positive = growth rescue, actives largely listed as activators. 0.19% of 330,000 active; calls by dose curve; also: 0% is about no effect; nearly all actives have a fitted effect of over 55% in size
An asterisk follows results filed as active; ! = not active in a repeat. Shown are actives, neighbours in structure and some others; about 12% of the full set was active somewhere. Unless noted, calls follow the shape of the dose curve; as a rule, active = well fitted curve in the direction sought with a large enough effect; inconclusive = small, poorly fitted or top-dose-only effect, or another doubt; inactive = no such curve, though single readings can be large; an effect the other way counts as inactive or inconclusive. Potency is read from the fitted curve at half-maximal effect.

For CCOC(=O)c1[nH]c2ccccc2c1NC(=O)c1ccc(S(=O)(=O)N2CCCCC2)cc1 the results were Sm TGR inh 0%, Pf growth 96h 9.3µM*, Pf growth 48h inconclusive and SARS PLpro yeast 24%.
For COc1ccc(/C=C2\CCn3c2nc2cc(C(=O)O)ccc2c3=O)cc1OC the results were Sm TGR inh -2%, Pf growth 96h -17%, Pf growth 48h 89% and SARS PLpro yeast -2%.
`Cc1oc(-c2cccs2)nc1CS(=O)CC(=O)NCCCN1CC(C)CC(C)C1` (centres undefined) gave Sm TGR inh -9%, Pf growth 96h 12µM* and SARS PLpro yeast 10%.
Screening CN1C2CCC1CC(OC(c1ccccc1)c1ccccc1)C2 (centres undefined) returned Sm TGR inh 3%, Pf growth 96h 9.5µM*!, Pf growth 48h 12µM* and SARS PLpro yeast 1%.
CC(C)CNC(=O)C(=O)Nc1c2c(nn1-c1ccccc1)CS(=O)(=O)C2 was read as Sm TGR inh -2%.
Screening CCOC(=O)C1(CC2CCCCO2)CCN(Cc2ccccc2-c2ccco2)CC1 (centres undefined) returned Sm TGR inh 40µM*, Pf growth 96h 7%, Pf growth 48h inconclusive and SARS PLpro yeast 0%.
O=[N+]([O-])C(Br)(CO)CO was read as Pf growth 96h 11% and Pf growth 48h 5%.
`O=C(N/N=C/c1ccc(OC2CSC2)cc1)c1ccccc1` gave Sm TGR inh 32%, Pf growth 96h inconclusive, Pf growth 48h 12µM* and SARS PLpro yeast -3%.
For COc1ccc(-n2nc(C(=O)N(C)C)nc2-c2ccccc2)cc1 the results were Sm TGR inh 21%, Pf growth 96h 9.3µM*, Pf growth 48h 16% and SARS PLpro yeast -2%.
Cc1ccccc1OCc1nnc(SCC(=O)NCc2ccccc2)n1C was read as Sm TGR inh -1%, Pf growth 48h -18% and SARS PLpro yeast -1%.
`Cc1ccc(C)c(NS(=O)(=O)c2ccc(OCC(=O)NCC3CCCO3)cc2)c1` (centres undefined) gave Sm TGR inh 3%, Pf growth 96h -6%, Pf growth 48h -12% and SARS PLpro yeast -1%.
`O=C(COc1ccccc1F)NC1CC(=O)N(c2ccc3c(c2)OCCO3)C1` (centres undefined) gave Sm TGR inh 4%.
CCOc1ncccc1C(=O)Nc1cc2c(cc1Br)OCCO2 was read as SARS PLpro yeast 1%.
Screening CSc1ccccc1NC(=O)Cn1c(-c2cscn2)nc2ccccc21 returned Sm TGR inh 9%, Pf growth 96h -4%, Pf growth 48h -18% and SARS PLpro yeast -4%.
Screening CCOc1ccc(CC(=O)C2C(=O)CCCC2=O)cc1OCC returned Sm TGR inh 32µM*, Pf growth 48h 28% and SARS PLpro yeast 2%.
`CC(=O)Nc1ccc(NC(=O)c2ccc3c(c2)N(Cc2cccc(Cl)c2)C(=O)c2ccccc2S3=O)cc1` (centres undefined) gave Sm TGR inh 1%.
`Cc1cccc(NC(=O)CS(=O)(=O)c2nc(-c3ccccc3)cn2-c2cccc(Cl)c2)c1C` gave Sm TGR inh -2%.
COc1ccc(C(C)n2c(C)c3c(C)nnc(C)c3c2C)cc1 (centres undefined) was read as Sm TGR inh -27%, Pf growth 96h inconclusive, Pf growth 48h inconclusive and SARS PLpro yeast -1%.
For Cc1ccc(N(C)S(=O)(=O)c2ccc(-c3coc(C)n3)cc2)cc1 the results were Sm TGR inh 1%.
`CCCN(CC(=O)Nc1ccccc1OC)C(=O)c1cccc(S(=O)(=O)NCc2ccccc2)c1` gave Sm TGR inh -2%, Pf growth 96h 10µM*, Pf growth 48h inconclusive and SARS PLpro yeast 2%.
`COc1ccc(NC(=O)CC23CC4CC(CC(Br)(C4)C2)C3)c(OC)c1` gave Sm TGR inh -1%, Pf growth 96h 19%, Pf growth 48h 21% and SARS PLpro yeast -1%.
`O=S(=O)(c1ccccc1)[C@@]1(c2ccccc2)C[C@@H]2ON=C(c3cccc(-c4ccccc4)c3)[C@@H]2C1` gave Sm TGR inh 0%, Pf growth 96h inconclusive, Pf growth 48h 7.4µM* and SARS PLpro yeast 0%.
`CC(=O)Oc1ccc(C(=O)Nc2cccc(C(=O)NC(C)(C)C)c2)cc1` gave Sm TGR inh 2%, Pf growth 96h 5.2µM*, Pf growth 48h -4% and SARS PLpro yeast 1%.
Screening Cc1ccc2cc(CN(CCCN3CCOCC3)C(=O)NC3CCCCC3)c(=O)[nH]c2c1C returned Sm TGR inh -25%, Pf growth 96h 20%, Pf growth 48h inconclusive and SARS PLpro yeast -1%.
